# Measured values as given in PubChem BioAssay (NCATS).
# Results filed as inconclusive are left out. Entries that show only a call come without a potency. Unmarked numbers belong to inactive results. Active and inactive are the calls of the source. Calls come from the whole dose curve; as a rule, active = well fitted cell-killing curve with a large enough effect; inconclusive = small, poorly fitted or top-dose-only effect, or effect the other way; inactive = flat fitted curve, though single readings scatter.
# System: Tov112D
# Assay: Primary qHTS to identify gynecologic anti-cancer compounds using libraries of approved drugs and bioactive compounds (AID 1345084); note: nearly all actives have a fitted effect of over 55% in size
# Details: Gynecologic cancer cell panel viability, ATPlite luminescence, 48 h; series mostly up to 57.5 µM
# Procedure, shortened: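 Cells, 1,000 per well, plated 16 h, then exposed 48 h at 37 C to compounds. Viability by ATPlite luminescence after 15 min at room temperature.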
Compound,Potency,"activity change, negative = cytotoxicity"
C=C1C(=O)O[C@@H]2/C=C(\CO)CC/C=C(\CO)[C@H](OC(C)=O)C(OC(=O)C(C)CC)C12 (stereo not given in full),inactive,–
O=C(NCC1CCN(Cc2cccc(Cl)c2)CC1)[C@@H]1CCCN(c2ncnc3c2nc2n3CCCC2)C1,inactive,–
C=C1C(=O)O[C@H]2C1CCC(C)=C1C(=O)C=C(C)[C@@]12O (stereo not given in full),inactive,–
COC(=O)/C=C/C=C/C(=O)OC1C=C2COC(=O)C2(O)C2(C)CCCC(C)(C)C12 (stereo not given),inactive,–
CC1(C)CC[C@]2(C(=O)O)[C@H](O)C[C@]3(C)C(=CCC4[C@@]5(C)CC[C@H](O[C@@H]6O[C@H](CO[C@@H]7OC[C@H](O)[C@H](O)[C@H]7O[C@@H]7OC[C@H](O)[C@H](O)[C@H]7O)[C@@H](O)[C@H](O)[C@H]6O)C(C)(C)C5CC[C@]43C)[C@@H]2C1 (stereo not given in full),–,15.2% [at 11.6 µM]
